# Experimental data as given in PubChem BioAssay (NCI).
# About 79,000 compounds went through this panel and 15% of them were active in at least one assay; those are over-represented in the sample as a whole. A number with no mark means an inactive call. Activity calls are given as the source filed them. Rule as the data show it: active = growth inhibition above about 70%; inactive = the rest.
# Columns and labels:
# [1] = NCI Yeast Anticancer Drug Screen. Data for the rad50 strain (AID 155);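 also: 0% = growth of vehicle-only cultures of the same strain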; conditions: S. cerevisiae rad50 strain growth inhibition, stronger effect = higher value
# Procedure, shortened: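 Cells are treated with compound, grown, and their growth is then scored against vehicle-only cultures of the same repair-deficient yeast strain.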
# [2] = NCI Yeast Anticancer Drug Screen. Data for the mec2-1 strain (AID 157); conditions: S. cerevisiae mec2-1 strain, stronger effect = higher value
# Procedure, shortened: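 Readout is yeast growth inhibition, normalised to vehicle-treated controls, in the mec2-1 strain exposed to compound.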
# [3] = NCI Yeast Anticancer Drug Screen. Data for the sgs1 mgt1 strain (AID 161);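 also: 0% = growth of cultures given vehicle only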; conditions: S. cerevisiae sgs1 mgt1 strain, stronger effect = higher value
# Procedure, shortened: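 Compounds are added to genetically altered yeast, and growth is compared with cultures given vehicle alone to give percent inhibition.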
# [4] = NCI Yeast Anticancer Drug Screen. Data for the cln2 rad14 strain (AID 165);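 also: 0% = growth equal to vehicle treated cultures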; conditions: S. cerevisiae cln2 rad14 strain, stronger effect = higher value
# Procedure, shortened: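 Relative to vehicle controls, growth inhibition of compound-treated cln2 rad14 yeast was recorded.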
# [5] = NCI Yeast Anticancer Drug Screen. Data for the bub3 strain (AID 167); conditions: S. cerevisiae bub3 mutant strain, stronger effect = higher value
# Procedure, shortened: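 Part of a panel of yeast mutants defective in DNA damage repair or cell cycle regulation. Each strain is grown with compound, and inhibition is calculated relative to solvent-treated cultures.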
# [6] = NCI Yeast Anticancer Drug Screen. Data for the mlh1 rad18 strain (AID 175); conditions: S. cerevisiae mlh1 rad18 strain growth inhibition, stronger effect = higher value
# Procedure, shortened: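 Test agents were incubated with a yeast strain of defined genotype (DNA damage repair defect). Inhibition of growth was derived by comparison with vehicle-exposed cultures.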
# [7] = at 5.0 µM (retest, dose inferred, filed as 0.5)
# [8] = at 50.0 µM (retest, dose inferred, filed as 5.0)
Structure (SMILES),"growth inhibition [1, 7]","growth inhibition [1, 8]",growth inhibition ([1]; at 50.0 µM),"growth inhibition [2, 7]","growth inhibition [2, 8]",growth inhibition ([2]; at 50.0 µM),"growth inhibition [3, 7]","growth inhibition [3, 8]",growth inhibition ([3]; at 50.0 µM),"growth inhibition [4, 7]","growth inhibition [4, 8]",growth inhibition ([4]; at 50.0 µM),"growth inhibition [5, 7]","growth inhibition [5, 8]",growth inhibition ([5]; at 50.0 µM),"growth inhibition [6, 7]","growth inhibition [6, 8]",growth inhibition ([6]; at 50.0 µM)
ClC1=C(Cl)C2(Cl)C(C3CO3)CC1(Cl)C2(Cl)Cl (centres undefined),0%,10%,76.1% (active),-1%,11%,69.3%,-2%,12%,90.8% (active),-12%,-13%,34.4%,4%,28%,89.7% (active),0%,18%,55.9%
CC[C@@]1(O)CC(OC2CC(N3CCOCC3)C(O)C(C)O2)c2c(O)c3c(c(O)c2[C@H]1O)C(=O)c1cccc(O)c1C3=O (some centres undefined),96% (active),98% (active),59.3%,36%,99% (active),51.2%,63%,99% (active),49.4%,31%,99% (active),97.3% (active),24%,99% (active),99% (active),52%,98% (active),51.1%
COc1ccc(/C=C/[N+](=O)[O-])c(OC)c1OC,43%,50%,84.5% (active),52%,55%,92.5% (active),48%,100% (active),93.2% (active),50%,99% (active),54%,69%,99% (active),91.8% (active),39%,48%,87.8% (active)
Cc1cc[n+](C2=C(Nc3ccc(Cl)cc3Cl)C(=O)c3ccccc3C2=O)cc1,41%,90% (active),92.3% (active),-1%,58%,61.5%,1%,59%,66.4%,4%,39%,40.2%,5%,78% (active),61.1%,4%,58%,81% (active)
NC(N)=N/N=C1\C(=O)N(c2ccc(Cl)cc2)C(=O)C1C(=O)Nc1ccc(Cl)cc1 (centres undefined),1%,-2%,54.6%,14%,17%,46.1%,5%,11%,76.1% (active),0%,-3%,-8.8%,8%,19%,-7.75%,2%,-14%,83.1% (active)
O=C1C(Cl)=C(Cl)C(=O)N1c1ccc(F)cc1,53%,99% (active),52%,42%,100% (active),28.8%,28%,100% (active),88.3% (active),24%,99% (active),89.2% (active),35%,99% (active),90.8% (active),45%,100% (active),48.1%
CC(=O)C1CCC2C3CCC4=CC(=[N+]5CCCCC5)CCC4(C)C3CCC12C (centres undefined),98% (active),74% (active),95.4% (active),100% (active),95% (active),96.4% (active),97% (active),95% (active),97.5% (active),99% (active),87% (active),91.7% (active),99% (active),93% (active),93.5% (active),99% (active),92% (active),95.8% (active)
O=C1N[C@@H]2C(=C[C@H](O)[C@@H](O)[C@H]2O)c2cc3c(c(O)c21)OCO3,41%,82% (active),3.8%,41%,82% (active),-19%,53%,84% (active),18.1%,60%,83% (active),0.2%,53%,78% (active),-3.1%,41%,84% (active),6.3%
